Assay in all cases: NCI-60 one-dose screen, 48 h (100 = growth as untreated, 0 = no growth, -100 = all killed)
Experiment [1] relates to SR leukemia. The settings on record: 10 µM unless noted.
For experiment [2], the system named is RPMI-8226 leukemia. The conditions noted are these: 10 µM unless noted.
Experiment [3] deals with OVCAR-8 ovarian. The conditions noted are these: 10 µM unless noted.
The subject of experiment [4] is OVCAR-5 ovarian. The settings on record: 10 µM unless noted.
Experiment [5] concerns OVCAR-4 ovarian. The settings on record: 10 µM unless noted.
Experiment [6] deals with SK-OV-3 ovarian. The settings on record: 10 µM unless noted.
The subject of experiment [7] is IGROV1 ovarian. The settings on record: 10 µM unless noted.
Experiment [8] deals with OVCAR-3 ovarian. The settings on record: 10 µM unless noted.
Experiment [9] concerns HS 578T breast. The conditions noted are these: 10 µM.
For experiment [10], the system named is NCI/ADR-RES ovarian. The settings on record: 10 µM unless noted.
Experiment [11] relates to T-47D breast. The settings on record: 10 µM unless noted.
The subject of experiment [12] is BT-549 breast. The settings on record: 10 µM unless noted.
Experiment [13] has as its system MDA-MB-435 melanoma. The settings on record: 10 µM unless noted.
Experiment [14] has as its system SW-620 colon. The conditions noted are these: 10 µM unless noted.
Experiment [15] has as its system MCF7 breast. The conditions noted are these: 10 µM unless noted.
Experiment [16] has as its system HCT-116 colon. The conditions noted are these: 10 µM unless noted.
The subject of experiment [17] is KM12 colon. The settings on record: 10 µM unless noted.
Experiment [18] has as its system HCC-2998 colon. The conditions noted are these: 10 µM.

Experimental findings from PubChem BioAssay (NCI) are described below.

This is part of a sample that, as a whole, favours compounds with a hit. Of some 83,000 tested, about 20% had one in any assay.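 In brief: 96-well plates, 48 h treatment, single concentration, percent growth endpoint.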 A number with no mark means an inactive call. Active and inactive are the calls of the source. The calls were made as follows: active = growth percent below 10; inactive = the rest.

As to `CSc1nc2ncncc2[nH]1`, the growth is 95.2% in experiment [1]; 201% in experiment [2]; 104% in [3]; 93.9% in experiment [4]; 102% in experiment [5]; 113% in experiment [6]. The growth in [7] is 76.1%; in experiment [8], 109%; in experiment [9], 74.8%; in [10], 106%; in [11], 93.8%; in [12], 110%. Further, the growth in experiment [13] is 91.9%; in experiment [14] it was 106%; in [15] it was 94.4%; in [16], 84.8%; in [17], 116%.

Turning to `O=C1OCC2=C1C(c1cccc(F)c1)c1cc3c(cc1N2CCO)OCCO3` (configuration not stated), the growth in [1] is 12.3%; in experiment [2], 22.1%; in experiment [3] it was 24.4%; in experiment [4], 30.8%; in experiment [5] it was 45%; in experiment [6] it was 27.1%. Besides, the growth in experiment [7] is 26.3%; in experiment [8], -13.9% (active); in experiment [9], 31.4%; in experiment [10] it was 6.36% (active); in [11] it was 46.8%; in experiment [12] it was 43.6%. In addition, the growth in experiment [13] was -40.7% (active); in experiment [14], 26.8%; in [15] it was 15.6%; in experiment [16], 11.2%; in experiment [17], 14%.

Turning to `CNC(=O)c1cc(Oc2ccc3nc(NC(=O)Nc4ccc(Cl)c(C(F)(F)F)c4)sc3c2)ccn1`, the growth in experiment [1] is 22.6%; in experiment [2] it was 61.4%; in [3] it was -11.1% (active); in [4], 30.8%; in experiment [5], -34% (active); in experiment [6], 12.7%. The growth in experiment [7] was 56.8%; in experiment [8] it was -61.1% (active); in [9], -16.1% (active); in experiment [10] it was 11.4%; in experiment [11] it was -2.44% (active); in experiment [12] it was 17.4%. Further, the growth was 12.9% in experiment [13]; 21.5% in [14]; 20.8% in [15]; -22% (active) in experiment [16]; 46.6% in [18]; 29.8% in experiment [17].

On to `c1cc[n+](Cc2c3ccccc3cc3c2ccc2ccccc23)cc1`, for which the growth was 21.2% in experiment [1]; 17.6% in experiment [2]; 39.8% in experiment [3]; 81.1% in experiment [4]; 34.4% in experiment [5]; 87.9% in [6]. Besides, the growth in experiment [7] is 13.7%; in [8] it was 36%; in [9], 13.3%; in experiment [10], 99.3%; in [11] it was 30.8%; in experiment [12], 10.4%. The growth in experiment [13] is 51%; in [14], 57.4%; in [16] it was 58.1%; in [18], 42.8%; in experiment [17] it was 35.9%.

As for `Clc1ccc(C(Cn2ccnc2)OCc2ccsc2Cl)c(Cl)c1` (configuration not stated), the growth was 17.3% in [1]; 37.6% in experiment [2]; 57.2% in [3]; 68.9% in [4]; 52.7% in experiment [5]; 70.7% in experiment [6]. Also, the growth in experiment [7] is 40.9%; in experiment [8], 55.7%; in experiment [9], 30.8%; in experiment [10] it was 23.1%; in experiment [11], 43.5%; in experiment [12] it was 40%. The growth is -0.595% (active) in experiment [13]; 45.1% in experiment [14]; 43.7% in experiment [15]; 26.3% in experiment [16]; 24.6% in experiment [17].

As to `CCOC(=O)C1=C(C)N=C2Sc3cc(OC(F)(F)F)ccc3N2[C@H]1c1ccccn1`, the growth in experiment [1] is 26.2%; in [2], 33.6%; in [3] it was 38%; in experiment [4], 65%; in [5] it was 28.3%; in [6], 39.9%. Further, the growth was 39.8% in [7]; 51.5% in [8]; 63.5% in experiment [9]; 38.2% in experiment [10]; 25.1% in experiment [11]; 59.4% in experiment [12]. Besides, the growth in experiment [13] was 51.1%; in experiment [14], 23.6%; in experiment [15], 41.3%; in experiment [16], 24.2%; in experiment [17] it was 32.3%.

As for `CC(C)[C@@H](C)/C=C/[C@@H](C)[C@H]1CCC2=C3C=CC4=CC(=O)CC[C@]4(C)[C@H]3CC[C@@]21C`, the growth in experiment [1] was 70.8%; in [2] it was 66%; in [3], 91.1%; in experiment [4], 105%; in [5], 101%; in experiment [6] it was 105%. In addition, the growth in experiment [7] was 110%; in experiment [8] it was 116%; in [9] it was 108%; in experiment [10] it was 101%; in experiment [11], 91.3%; in experiment [12], 102%. For the same compound, the growth in [13] was 103%; in experiment [15] it was 93.6%; in experiment [16], 93%; in experiment [18], 112%; in [17], 104%.

Take `CC12O[C@H](C[C@@H](OC(=O)CCC(=O)O)[C@H]1O)n1c3ccccc3c3c4c(c5c6ccccc6n2c5c31)C(=O)NC4=O`: the growth in experiment [1] was 0.804% (active); in experiment [2] it was 58.7%; in experiment [3], 37.7%; in experiment [4] it was 69.3%; in experiment [5] it was 68%; in [6], -8.63% (active). Also, the growth in [7] was 20.4%; in [8], 27.9%; in experiment [9] it was 19.2%; in [10] it was 58.7%; in experiment [11], 35.8%; in experiment [12], -1.04% (active). The growth in experiment [13] was 8.34% (active); in experiment [14] it was 36.2%; in experiment [15], 19.2%; in experiment [18] it was 41.3%; in [17] it was 15.4%.
